{
  "source": "PubChem BioAssay AID2533",
  "about": "(National Center for Advancing Translational Sciences (NCATS), 2010)",
  "note": "Where “and” joins values, the source holds several entries; their conditions need not be identical. Equal values may be shown once. Results filed as inconclusive are left out. Entries that show only a call come without a potency. Calls of active or inactive are those of the source. Calls follow the shape of the dose curve; as a rule, active = well fitted activation curve with a large enough effect; inconclusive = small, poorly fitted or top-dose-only effect; inactive = flat fitted curve, though single readings scatter. Potency is read from the fitted curve at half-maximal effect.",
  "data": [
    {"target": "Pyruvate kinase PKM (Homo sapiens) (UniProt P14618)", "sequence (P14618 whole entry, looked up, canonical isoform)": "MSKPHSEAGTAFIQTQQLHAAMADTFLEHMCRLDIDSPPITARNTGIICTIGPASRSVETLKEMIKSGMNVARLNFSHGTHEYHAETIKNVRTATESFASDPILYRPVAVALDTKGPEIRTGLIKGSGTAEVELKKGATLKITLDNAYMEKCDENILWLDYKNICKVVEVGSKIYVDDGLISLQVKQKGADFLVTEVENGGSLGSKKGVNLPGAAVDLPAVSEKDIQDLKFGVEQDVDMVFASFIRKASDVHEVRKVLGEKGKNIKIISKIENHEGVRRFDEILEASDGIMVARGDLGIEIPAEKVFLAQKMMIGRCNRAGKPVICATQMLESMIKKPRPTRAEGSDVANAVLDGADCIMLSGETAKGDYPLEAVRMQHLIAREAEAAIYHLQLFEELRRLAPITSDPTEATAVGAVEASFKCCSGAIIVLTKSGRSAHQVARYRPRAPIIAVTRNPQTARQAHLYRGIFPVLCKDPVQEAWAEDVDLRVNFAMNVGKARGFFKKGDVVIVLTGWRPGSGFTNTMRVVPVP", "test": "Confirmation Concentration-Response Assay for Activators of Human Muscle isoform 2 Pyruvate Kinase: for Probe SAR; also: nearly all actives have a fitted effect of over 60% in size", "details": "purified PKM2, ATP generation, Kinase-Glo luminescence; series mostly up to 57.5 µM", "from_the_text": "NIH Chemical Genomics Center [NCGC]\nMatthew G. Vander Heiden, M.D., Ph.D. [Harvard Medical School, 77 Avenue Louis Pasteur, Boston, MA 02115]\nHuman pyruvate kinase muscle 2 (hPK-M2) enzyme was supplied as a highly purified (>95% pure) preparation from Harvard Medical School and assayed for its ability to generate ATP from ADP using phosphoenolpyruvate (PEP) as a substrate. ATP generation was detected in a coupled reaction by luciferase-mediated luminescence, an ATP-dependent process. […] The enzyme was assayed at an intermediate level of activity to screen for both inhibitors and activators.\nNCGC Assay Protocol Summary:\nThree uL of substrate mix (at r.t.) in assay buffer (50 mM Imidazole pH7.2, 50 mM KCl, 7 mM MgCl2, 0.01% Tween 20, 0.05% BSA) was dispensed into white solid bottom 1,536 well microtiter plates so that the final concentrations of substrates in the assay were 0.1 mM ADP and 0.5 mM PEP. 23 nL of compound were delivered by a pin tool and 1 uL of enzyme mix (final concentration of 0.1 nM) in assay buffer (4 degree Celsius) was added. Plates were incubated at room temperature for 1 hour. Two uL of detection mix (Kinase-Glo, Promega; at 4 degree Celsius protected from light) was added and luminescence read by a ViewLux (Perkin Elmer) at 1 second exposure/plate. Data were normalized to the uninhibited (column 3) and AC100 inhibition (no enzyme in column 2). To monitor activation, the first column contained a titration of the activator, NCGC00031955-03 (16-point 1:2 dilutions in duplicate starting at 57 uM) and the first 16 rows of column 4 contained 57 uM of NCGC00031955-03.", "values": [
      {"smiles": "Cc1ccn2c(NCc3ccco3)c(-c3ccccc3)nc2c1", "Potency": "inactive"},
      {"smiles": "Cc1ccc2nc(-c3ccco3)c(Nc3ccccc3)n2c1", "Potency": "inactive"},
      {"smiles": "O=C1c2ccccc2C(=O)N1c1cccc(Cl)c1", "Potency": "inactive"},
      {"smiles": "COc1cc(F)c(S(=O)(=O)N2CCN(S(=O)(=O)c3cccs3)CC2)c(F)c1", "Potency": "0.0366 µM (active)"},
      {"smiles": "Nc1ccccc1OC1=NS(=O)(=O)c2ccccc21", "Potency": "inactive"},
      {"smiles": "Nc1cccc(S(=O)(=O)N2CCN(S(=O)(=O)c3c(F)cccc3F)CC2)c1", "Potency": "0.13 µM (active)"},
      {"smiles": "Cc1ccc(NS(=O)(=O)c2ccc3c(c2)N(C)CCO3)cc1C", "Potency": "18.3 µM (active)"},
      {"smiles": "O=S(=O)(c1ccc2c(c1)OCCO2)N1CCN(S(=O)(=O)c2c(F)cccc2F)CC1", "Potency": "517 nM (active) and 183 nM (active) and 291 nM (active)"},
      {"smiles": "COc1ccc(NS(=O)(=O)c2ccccc2C(=O)O)cc1", "Potency": "inactive"},
      {"smiles": "O=S1(=O)N=C(Oc2cccc(-c3ccccc3)c2)c2ccccc21", "Potency": "inactive"},
      {"smiles": "Cc1ccccc1Nc1c(-c2ccccc2)nc2cccc(C)n12", "Potency": "inactive"},
      {"smiles": "COc1cc(F)c(S(=O)(=O)N2CCCN(S(=O)(=O)c3cccc(NC(C)=O)c3)CC2)c(F)c1", "Potency": "2.91 µM (active)"},
      {"smiles": "O=C1c2ccccc2C(=O)N1c1cccnc1", "Potency": "inactive"},
      {"smiles": "Cc1ccc(NS(=O)(=O)c2ccc3c(c2)oc(=O)n3C)cc1C", "Potency": "10.3 µM (active)"},
      {"smiles": "COc1cc(F)c(S(=O)(=O)N2CCN(S(=O)(=O)c3ccc(NC(C)=O)cc3)CC2)c(F)c1", "Potency": "13 µM (active)"},
      {"smiles": "O=C1c2ccccc2C(=O)N1c1cccc2cnccc12", "Potency": "inactive"},
      {"smiles": "COc1ccc(-c2nc3cccc(C)n3c2Nc2ccc(C)cc2)cc1", "Potency": "inactive"},
      {"smiles": "CSc1cc2c(s1)c1cnn(Cc3cccc(O)c3)c(=O)c1n2C", "Potency": "0.0411 µM (active)"},
      {"smiles": "Cc1ccc(-c2nc3ccccn3c2Nc2ccc(F)cc2)o1", "Potency": "inactive"},
      {"smiles": "O=S(=O)(c1cccc(O)c1)N1CCN(S(=O)(=O)c2c(F)cccc2F)CC1", "Potency": "0.58 µM (active)"},
      {"smiles": "O=C1c2ccccc2C(=O)N1c1cncc2ccccc12", "Potency": "inactive"},
      {"smiles": "O=C1c2ccccc2C(=O)N1c1ccc2ccccc2n1", "Potency": "inactive"},
      {"smiles": "Cc1ccc2nc(-c3ccc(C)o3)c(Nc3ccccc3)n2c1", "Potency": "inactive"},
      {"smiles": "O=S1(=O)N=C(Oc2ccc(Cl)cc2)c2ccccc21", "Potency": "inactive"},
      {"smiles": "COc1cc(N2C(=O)c3ccccc3C2=O)c2ncccc2c1", "Potency": "inactive"},
      {"smiles": "CC(=O)Nc1cccc(S(=O)(=O)N2CCCN(S(=O)(=O)c3ccc4c(c3)OCCO4)CC2)c1", "Potency": "1.3 µM (active)"},
      {"smiles": "Nc1cc(S(=O)(=O)N2CCN(S(=O)(=O)c3ccc4c(c3)OCCO4)CC2)ccn1", "Potency": "3.26 µM (active)"},
      {"smiles": "Cc1ccc(NS(=O)(=O)c2ccc3c(c2)CCC(=O)N3)cc1F", "Potency": "0.517 µM (active)"},
      {"smiles": "CC(=O)Nc1cccc(OC2=NS(=O)(=O)c3ccccc32)c1", "Potency": "inactive"},
      {"smiles": "COc1ccc(-c2nc3ccccn3c2Nc2ccccc2C)cc1", "Potency": "14.6 µM (active)"},
      {"smiles": "Cc1cccc(OC2=NS(=O)(=O)c3ccccc32)c1", "Potency": "inactive"},
      {"smiles": "COc1ccccc1NS(=O)(=O)c1ccc2c(c1)CCC(=O)N2", "Potency": "20.6 µM (active)"},
      {"smiles": "Cc1ccc(NS(=O)(=O)c2ccc3c(c2)CCC(=O)N3)cc1", "Potency": "5.8 µM (active)"},
      {"smiles": "O=S1(=O)N=C(Oc2ccc3ccccc3c2)c2ccccc21", "Potency": "inactive"},
      {"smiles": "O=C1c2ccccc2C(=O)N1c1nccs1", "Potency": "inactive"},
      {"smiles": "O=C1CCc2cc(S(=O)(=O)Nc3ccccc3Cl)ccc2N1", "Potency": "18.3 µM (active)"},
      {"smiles": "Cc1ccc(NS(=O)(=O)c2ccc3c(c2)n(C)c(=O)n3C)cc1C", "Potency": "1.46 µM (active)"},
      {"smiles": "O=C1CCc2cc(S(=O)(=O)Nc3ccc4ncccc4c3)ccc2N1", "Potency": "inactive"},
      {"smiles": "Cc1ccc(C)c(OC2=NS(=O)(=O)c3ccccc32)c1", "Potency": "inactive"},
      {"smiles": "Cc1ccc(NS(=O)(=O)c2ccc3c(c2)CC(=O)N3C)cc1C", "Potency": "3.66 µM (active)"}
    ]}
  ]
}
